This is a sample that favours compounds with a hit; in the whole collection about 6.6% have one here.
MCF10A rereplic = inducers of DNA re-replication in MCF 10A breast cells. MCF 10A DNA re-replication, Hoechst nuclear intensity, 48 h. Potency, µM (top dose mostly 46.1 µM), for inactives: at the top dose activity, positive = re-replication, hits mostly activators. hit rate 2.9% among 350,000; also: % of control where 0% means no effect; nearly all actives have a fitted effect of over 50% in size
KB-3-1 cytotox = kills parental KB-3-1 adenocarcinoma cells; KB-3-1 viability, CellTiter-Glo ATP luminescence, 72 h; Potency, µM (highest dose often 46.1 µM), hits mostly cytotoxic; hit rate 1.4% among 400,000; also: % is scaled to controls: 0 for no effect and ±100 for the full control effect; nearly all actives have a fitted effect of over 60% in size
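Viability of parental KB-3-1 cells, measured by CellTiter-Glo luminescence, followed a 72 h incubation at 37 °C with pinned compounds in phenol-red-free DMEM containing 10% FBS.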
KB-V1 cytotox = kills drug-selected multidrug resistant KB-V1 cells; KB-V1 MDR cells viability, CellTiter-Glo, 72 h; Potency, µM (doses to about 46.1 µM), actives largely listed as cytotoxic; hit rate 3.4% among 400,000; AID 1347076; also: % is scaled to controls: 0 for no effect and ±100 for the full control effect; nearly all actives have a fitted effect of over 60% in size
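KB-V1 MDR subline cells in DMEM (phenol-red free, 10% FBS) exposed to compounds in qHTS concentration series for 72 h at 37 degrees C. Viability read by CellTiter-Glo luminescence; concentration-effect curves fitted after normalization and correction.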
SW480 rerep = induces DNA re-replication in SW480 colon adenocarcinoma cells | hit rate 1.8% among 340,000 | AID 624297 | SW480 DNA re-replication, Hoechst DNA content imaging, 48 h | Potency, µM (titrated, usually from 46.1 µM), without a hit: at the top dose re-replication activation, actives largely listed as activators; also: % of control where 0% means no effect; nearly all actives have a fitted effect of over 55% in size
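Image-based read-out: total Hoechst fluorescence of nuclei (405 nm excitation, 500-530 nm emission), with hits raising the fraction of high-intensity nuclei. SW480 colon cells incubated 48 hr with compounds at 37 C.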
RGS4 inhibitor = inhibitors of human regulator of G protein signaling 4; P49798; Transcreener GDP fluorescence polarization, RGS4-accelerated GTP hydrolysis; Potency, µM (top dose mostly 114 µM), for inactives: top-dose activity change, negative = inhibition, actives largely listed as inhibitors; hit rate 0.039% among 390,000; AID 504845; also: % is scaled to controls: 0 for no effect and ±100 for the full control effect; nearly all actives have a fitted effect of over 75% in size
Target sequence (P49798 whole entry, looked up): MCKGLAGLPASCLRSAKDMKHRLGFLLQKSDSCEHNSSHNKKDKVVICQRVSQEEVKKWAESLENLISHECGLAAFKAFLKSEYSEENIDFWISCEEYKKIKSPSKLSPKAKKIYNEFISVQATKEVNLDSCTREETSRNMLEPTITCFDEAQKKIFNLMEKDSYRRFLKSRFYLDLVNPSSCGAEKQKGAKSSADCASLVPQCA
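MLSMR compounds (23 nl, pin-transferred) preincubated 10 min at room temperature with a 500nM (2x) first reagent, then RGS4 at 900nM (2x) plus Transcreener GDP mix added; fluorescence polarization (620/688 nm) read before and after 90 min at 30 °C.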
TSG101-PTAP inh = blocks PTAP/TSG101 interaction to inhibit HIV-1 budding. AID 493005. Fluorescence polarization, FITC-PTAP peptide / Tsg101 binding. Potency, µM (titrated, usually from 115 µM), for inactives: at the highest dose activity change, negative = inhibition, hits mostly inhibitors. Q99816. 340,000 tested, under 10 active; active = well fitted inhibition curve with a large enough effect in the main read-out, with a control signal flat, not every such curve was filed as active; inconclusive = small, poorly fitted or top-dose-only effect, or effect the other way, or a change in a side signal; inactive = no such curve, though single readings can be large or run the other way; also: % of control where 0% means no effect
Target sequence (Q99816 whole entry, looked up): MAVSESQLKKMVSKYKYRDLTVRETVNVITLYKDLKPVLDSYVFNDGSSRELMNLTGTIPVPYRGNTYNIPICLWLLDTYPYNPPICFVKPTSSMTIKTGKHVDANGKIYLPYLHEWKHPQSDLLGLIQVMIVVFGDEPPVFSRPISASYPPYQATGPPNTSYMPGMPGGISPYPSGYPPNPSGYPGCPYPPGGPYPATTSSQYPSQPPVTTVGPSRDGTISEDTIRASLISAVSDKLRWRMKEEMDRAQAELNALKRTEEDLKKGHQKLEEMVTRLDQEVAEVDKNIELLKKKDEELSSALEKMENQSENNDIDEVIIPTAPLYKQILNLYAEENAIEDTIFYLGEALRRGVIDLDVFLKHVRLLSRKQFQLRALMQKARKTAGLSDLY
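Tsg101 binding domain (10 uM final) was mixed with compound and a FITC-labeled PTAP peptide (50 nM final) in HEPES pH 7.5 buffer with NaCl, Tween 20, EDTA and TCEP; fluorescence polarization was read after 20 min at r.t.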
The depositor's hits bear a star; i = inactive; ? = inconclusive; · = no result given; ! = a repeat was not active; [ ] = another dose, or the depositor's remark. Unless noted, calls follow the shape of the dose curve; as a rule, active = well fitted curve in the direction sought with a large enough effect; inconclusive = small, poorly fitted or top-dose-only effect, or another doubt; inactive = no such curve, though single readings can be large; an effect the other way counts as inactive or inconclusive. Potency is read from the fitted curve at half-maximal effect.

SMILES	MCF10A rereplic	KB-3-1 cytotox	KB-V1 cytotox	SW480 rerep	RGS4 inhibitor	TSG101-PTAP inh
CC(=O)Nc1ccc(NC(=O)CSc2cn(CC(=O)N(C(C)C)C(C)C)c3ccccc23)cc1	·	·	·	·	-12%	·
Cc1cc2nc(/N=C(\N)NC(=O)C(C)C)nc(C)c2cc1C	-3%	15µM*	i	28%	-3%	-1%
O=C1CC(c2ccc(F)cc2)Sc2ccccc2N1 (stereo not given)	?	i	i	0%	12%	-5%
Cc1nn(-c2nc3ccccc3n2Cc2ccccc2)c2c1C(=O)CC(C)(C)C2	18%	?	21µM*	10%	-42%	2%
COC(=O)c1ccccc1NC(=O)Cn1c(=O)n(CCCC(=O)NCCc2ccc(OC)c(OC)c2)c(=O)c2ccccc21	·	i	i	·	-11%	·
O=C(NCc1cccnc1)C1CC(c2ccccc2O)=NO1 (stereo not given)	2%	i	i	-2%	17%	1%
CCN(c1ccc(NS(=O)(=O)c2cc(Cl)ccc2Cl)cc1)C(C)C	23µM*	?	?	?	-15%	-10%
Cc1oc(-c2cccc(Cl)c2)nc1CN1CCC(C(=O)NCCc2ccc(Cl)cc2)CC1	·	i	i	·	-17%	·
CC(C)Cn1cnc2c(SCc3ccccc3F)nc(N)nc21	?	i	?	-14%	8%	-2%
CCc1c(C)nc2ncnn2c1N1CCCC(C(=O)NCCc2ccc(OC)cc2)C1 (stereo not given)	4%	?	15µM*	6%	10%	-2%
CC(OC(=O)c1cc2sccc2n1C)C(=O)NCCc1ccccc1 (stereo not given)	?	i	13µM*	?	8%	-1%
CCn1c(=O)cc(SCC(=O)N2CCN(c3ccccc3F)CC2)c2ccccc21	?	i	23µM*!	-3%	2%	-4%
Cc1ccccc1C(=O)Nc1c(C)nc2ccccn2c1=O	·	·	·	·	23%	·
Cc1ccc(C(=O)Nc2ccc3oc(-c4cc(Br)ccc4Cl)nc3c2)cc1	·	i	i	·	4%	·
CC1=C(C(=O)OCC2CCCCC2)C(c2ccc(Cl)cc2)CC(=O)N1 (stereo not given)	·	i	?	·	-25%	·
O=C(O)CCCC/C=C(\c1ccccc1)c1cccnc1	-3%	·	·	-4%	·	·
COC1(OC)C(=N/O)/C(=N\O)CCC1O (stereo not given)	16µM*	i	i	13%	13%	-2%
COc1ccc(C(C#N)=C2C=CC(=NO)C=C2)cc1	23µM*	?	?	?	?	?
O=C(Cc1ccc(Cl)cc1)NCC(c1cccs1)S(=O)(=O)c1ccccc1 (stereo not given)	·	i	i	·	-6%	·
CC1(C)CC(=O)C(C(C2=C(O)CC(C)(C)CC2=O)c2ccc([N+](=O)[O-])cc2)C(=O)C1 (stereo not given)	-3%	i	?	1%	?	1%
COc1nc(Nc2ccccc2F)nc(OC)n1	-8%	?	?	?	18%	-4%
Cc1cccc(CNC(=O)c2cccc(NC(=O)N3CCSc4ncccc43)c2)c1	·	i	i	·	7%	·
CN1CCN(c2ccccc2NC(=O)c2ccc(-c3cccc(Cl)c3)o2)CC1	21µM*	?	i	?	-15%	-2%
Cc1c(C(=O)Nc2nccs2)oc2ccc(Br)cc12	?	5.8µM*	8.2µM*	10%	-24%	-2%
COC(=O)c1nc2nc(-c3cccs3)cc(C(F)(F)F)n2n1	-10%	i	i	0.52µM*	-15%	0%
SMILES	MCF10A rereplic	KB-3-1 cytotox	KB-V1 cytotox	SW480 rerep	RGS4 inhibitor	TSG101-PTAP inh
CN(CC(=O)Nc1ccccc1Cl)C(=O)CSc1nc2ccccc2s1	-3%	i	16µM*	2%	-16%	1%
CC1(C)CC(=O)C=C(c2ccc(-c3ccc4[nH]ccc4c3)cc2)C1=O	·	8.2µM*	?	·	·	·
CCOc1ccc(C2=C(C(=O)CC)Sc3nncn3N2C(=O)CC)cc1	·	·	·	·	-1%	·
O=C(Nc1ccc(-c2nc3cc(Cl)ccc3o2)cc1)C1CCCO1 (stereo not given)	?	i	10µM*	4%	24%	-3%
Brc1cc2c(cc1/C=N/Nc1nc3ccccc3s1)OCO2	13µM*	i	?	?	1%	-6%
CCCOc1ccc(N2C(=O)CC(N3CCOCC3)C2=O)cc1 (stereo not given)	2%	i	i	7%	-15%	-8%
O=C(COc1ccccc1)NCC(c1ccco1)N1CCN(c2ccccc2F)CC1 (stereo not given)	82%	?	15µM*	?	-8%	0%
CC(C)(C)c1cc(-c2ccccc2)no1	-6%	i	i	-7%	-7%	1%
Cc1c(CCC(=O)NCCCn2ccnc2)c(=O)oc2c(C)c3occ(C(C)(C)C)c3cc12	?	i	i	21µM*	16%	-7%
CN(CCCS(=O)(=O)[O-])c1ccc(/C=C/c2ccc3ccccc3[n+]2C)cc1	-2%	?	i	-5%	-15%	-5%
N#CC1=C(N)Oc2cc(N)ccc2C1c1ccc(Cl)cc1 (stereo not given)	?	i	i	?	-23%	0%
CSc1ccccc1NC(=O)CN1CCN(S(=O)(=O)c2ccccc2[N+](=O)[O-])CC1	21%	i	3.7µM*	-7%	-6%	-2%
CCOC(=O)c1c(NC(=S)N2CCCCC2)sc2c1CCN(C(=O)OCC)C2	21µM*	i	i	-44%	-31%	-1%
O=C(NCc1ccco1)c1cccnc1-c1nc2ccccc2s1	3%	i	13µM*	-2%	?	-4%
Cc1ccc(-c2c(CN3CCN(c4cc(Cl)ccc4C)CC3)csc2C)cc1	·	·	·	·	-9%	·
O=S(=O)(Nc1cccc(C(F)(F)F)c1)c1ccc(NS(=O)(=O)c2ccc3c(c2)OCCO3)cc1	·	i	i	·	-12%	·
CC1Cn2c(nnc2C23CC4CC(CC(C4)C2)C3)S1 (stereo not given)	15µM*	i	i	?	-20%	-7%
COc1ccccc1CNC(=O)c1cc(S(=O)(=O)N2CCCCCC2)cn1C	·	i	i	·	-11%	·
COc1ccc(C(C)NCCC(c2ccc(OC(C)C)cc2)c2ccccc2OC)cc1 (stereo not given)	23µM*	21µM*	16µM*	?	5%[56.9 µM]	0%

From PubChem BioAssay
